Compound activity: PubChem, The Scripps Research Institute Molecular Screening Center
Compounds with a hit are over-represented: about 2.8% of the library has one in this group of screens.
MsrA act: bovine methionine sulfoxide reductase A activation | purified bovine MsrA, absorbance read-out | activation, % at 10.6 µM | 360,000 tested, 0.3% active | AID 602163; in the data active means activation above about 7.5%
KLK7 zymogen act: proKLK7 (human) activation, primary screen | P49862 | purified proKLK7, EDANS-DABCYL substrate fluorescence; 100% is mature enzyme control, 0% vehicle | activation, % at 7 µM | 370,000 tested, 0.9% active;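 active means activation above the mean of all tested compounds plus 3 SD, computed per campaign excluding outliers beyond control limits, cut at about 13% in these data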
Target sequence (P49862 whole entry, looked up): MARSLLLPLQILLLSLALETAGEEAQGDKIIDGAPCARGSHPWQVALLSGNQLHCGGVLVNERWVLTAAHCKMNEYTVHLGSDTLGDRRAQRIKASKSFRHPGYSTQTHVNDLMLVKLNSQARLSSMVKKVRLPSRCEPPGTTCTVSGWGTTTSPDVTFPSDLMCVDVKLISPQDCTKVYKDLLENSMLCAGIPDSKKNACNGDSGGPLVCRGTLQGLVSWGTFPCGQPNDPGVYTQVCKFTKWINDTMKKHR
SMARCA2 act: activators of SMARCA2 function. activation, % at 9.1 µM. MG213 cells, MMTV-luciferase reporter, dexamethasone, overnight. 370,000 tested, 1% active. AID 652017; in the data active means activation above about 7.8%
MsrA inh: inhibitors of bovine MsrA; purified bovine MsrA, absorbance read-out; inhibition, % at 15.5 µM; 360,000 tested, 0.75% active; AID 651718
MsrA act confirm: confirmation of bovine methionine sulfoxide reductase A activators | shares compounds with MsrA act | purified bovine MsrA, absorbance read-out | activation, % at 10.6 µM | 1,000 tested, 12% active; in the data active means activation above about 4%;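 further: enzyme coupled to thioredoxin and thioredoxin reductase with NADPH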
MsrA inh confirm: confirmation of bovine MsrA inhibitors; purified bovine MsrA, absorbance read-out; shares compounds with MsrA inh; 2,300 tested, 41% active; inhibition, % at 15.5 µM; AID 651822;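 further: coupled to thioredoxin reductase with NADPH and selenocystamine and DMSO as substrate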
proKLK7 act conf: proKLK7 activation, confirmation; shares compounds with KLK7 zymogen act; purified proKLK7, EDANS-DABCYL substrate fluorescence; scaled: vehicle 0, mature enzyme 100; activation, % at 7 µM; 3,200 tested, 68% active;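 active means activation, as change over the incubation, above the mean of all tested compounds plus 3 SD, cut at about 13% in these data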
EDANS interfere: fluorescence interference counter-screen for KLK7 activators | AID 686952 | 3,200 tested, 80% active | shares compounds with KLK7 zymogen act | EDANS-DABCYL substrate fluorescence interference, no enzyme, 4 h; solvent 0%, active enzyme control 100% | activation, % at 7 µM;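 active means activation above the all-compound mean plus 3 SD, ignoring values outside control-based bounds, cut at about 4.8% in these data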;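 further: value is the 4 h activation minus the activation read at time zero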
A number is an active result. Unless noted, no stated cut-off is given here; in the data, active means inhibition above about 4.5%; inactive means the rest.

What do the screens show for `CCNc1nc(NCC)nc(N/N=C/c2ccc(N(C)C)cc2)n1`?
MsrA act: inactive; KLK7 zymogen act: inactive; SMARCA2 act: inactive; MsrA inh: 6.5; MsrA inh confirm: 4.9

How did O=[N+]([O-])c1ccccc1NC(=S)N/N=C/c1ccc(O)c(O)c1 do in these assays?
MsrA act: inactive; KLK7 zymogen act: inactive; SMARCA2 act: inactive; MsrA inh: 5.9; MsrA inh confirm: 7.3

How did C[C@@H]1CN([C@@H](C)CO)C(=O)CCCn2nncc2CO[C@@H]1CN(C)C(=O)C1CCCCC1 do in these assays?
MsrA act: inactive; KLK7 zymogen act: inactive; SMARCA2 act: inactive; MsrA inh: inactive

Results for COc1cc(-n2c(C)cc(O)cc2=O)ccc1Cl ?
KLK7 zymogen act: inactive; SMARCA2 act: inactive; MsrA inh: inactive

How did COc1ccc(/C=C/C(=O)c2ccncc2)c2ccccc12 do in these assays?
MsrA act: inactive; KLK7 zymogen act: inactive; SMARCA2 act: inactive; MsrA inh: 8.3; MsrA inh confirm: inactive

What do the screens show for `N#C/C(=C/c1ccc(CNS(=O)(=O)c2ccccc2)o1)C(=O)NCc1ccccc1`?
MsrA act: inactive; KLK7 zymogen act: inactive; SMARCA2 act: inactive; MsrA inh: 4.8; MsrA inh confirm: inactive

What do the screens show for `O=C1NC(=S)N/C1=C/c1cc([N+](=O)[O-])ccc1N1CCOCC1`?
MsrA act: inactive; KLK7 zymogen act: inactive; SMARCA2 act: inactive; MsrA inh: 5.0; MsrA inh confirm: inactive

How did O=C(O)c1ccc(/C=C2\SC(=S)N(NC(=O)c3ccccc3[N+](=O)[O-])C2=O)cc1 do in these assays?
MsrA act: inactive; KLK7 zymogen act: inactive; SMARCA2 act: inactive; MsrA inh: 4.8; MsrA inh confirm: inactive

Results for Cc1ccc(/C=N/NC(=O)c2ccc3nc[nH]c3c2)s1 ?
MsrA act: inactive; KLK7 zymogen act: inactive; SMARCA2 act: inactive; MsrA inh: 7.3; MsrA inh confirm: 5.7

What do the screens show for `O=C(O)c1ccccc1NS(=O)(=O)c1ccc(NN=Cc2ccc(F)cc2)c([N+](=O)[O-])c1`?
MsrA act: inactive

Results for Cc1ccc(C(=O)N2CCC(Oc3cccnc3)CC2)c(C)c1 ?
KLK7 zymogen act: inactive; SMARCA2 act: inactive

Results for COc1ccc(/C=N/NC(=S)Nc2cccc(C(=O)O)c2)cc1OC ?
MsrA act: inactive; KLK7 zymogen act: inactive; SMARCA2 act: inactive; MsrA inh: 7.6; MsrA inh confirm: 5.6

What do the screens show for `CN(C)c1ccc(C(=O)c2ccccc2C(=O)O)c(O)c1`?
MsrA act: inactive; KLK7 zymogen act: inactive; SMARCA2 act: inactive; MsrA inh: 6.4; MsrA inh confirm: 5.8

How did COCCn1c2nc(=O)n(-c3ccccc3)c(=O)c-2nc2ccccc21 do in these assays?
MsrA act: 26.5; KLK7 zymogen act: 49.2; SMARCA2 act: inactive; MsrA inh: inactive; MsrA act confirm: 8.7; proKLK7 act conf: 39.8; EDANS interfere: 44.5

Results for CC(=O)Oc1ccc2c(=O)oc(-c3ccccc3)nc2c1 ?
MsrA act: inactive; KLK7 zymogen act: inactive; SMARCA2 act: inactive; MsrA inh: inactive

Results for CCOc1ccc(C(=O)Nc2ccc(N3CCN(C)CC3)cc2)cc1 ?
MsrA act: inactive; KLK7 zymogen act: inactive; SMARCA2 act: inactive; MsrA inh: inactive

Results for Cc1ccc2nc(/C(C#N)=C\c3ccc(Oc4ccc([N+](=O)[O-])cn4)cc3)[nH]c2c1 ?
MsrA act: inactive; KLK7 zymogen act: inactive; SMARCA2 act: inactive; MsrA inh: inactive

How did Cc1cccc(NC(=O)c2ccc([N+](=O)[O-])s2)n1 do in these assays?
MsrA act: inactive; KLK7 zymogen act: inactive; SMARCA2 act: inactive; MsrA inh: inactive

What do the screens show for `O=S1(=O)N=C(N/N=C/c2cccs2)c2ccccc21`?
MsrA act: inactive; KLK7 zymogen act: inactive; SMARCA2 act: inactive; MsrA inh: 5.8; MsrA inh confirm: 4.8

What do the screens show for `C=CCc1c(C)nc(C)nc1N/N=C/c1ccc([N+](=O)[O-])cc1`?
MsrA act: inactive; KLK7 zymogen act: inactive; SMARCA2 act: inactive; MsrA inh: 7.0; MsrA inh confirm: inactive

How did CCN(C(=O)CCS(=O)(=O)c1ccc(Br)cc1)c1ccc2c(c1)OCO2 do in these assays?
MsrA act: inactive; KLK7 zymogen act: inactive; SMARCA2 act: inactive; MsrA inh: 14; MsrA inh confirm: 7.3

Results for O=C(CN1CCN(Cc2ccccc2)CC1)N/N=C\C=C/c1ccco1 ?
MsrA act: inactive; KLK7 zymogen act: inactive; SMARCA2 act: inactive; MsrA inh: 6.9; MsrA inh confirm: 5.5

What do the screens show for `COc1ccc(N(CCC#N)C(=O)/C(C#N)=C/c2cccs2)cc1`?
MsrA act: inactive; KLK7 zymogen act: inactive; SMARCA2 act: inactive; MsrA inh: 5.5; MsrA inh confirm: inactive

What do the screens show for `COc1ccc(Cn2cc(CN3[C@@H](CC(C)C)COc4ccc(Cl)cc4S3(=O)=O)nn2)cc1`?
KLK7 zymogen act: inactive; SMARCA2 act: inactive

What do the screens show for `Cc1onc(-c2ccccc2)c1C(=O)OCC(=O)c1ccc(F)cc1`?
MsrA act: inactive; KLK7 zymogen act: inactive; SMARCA2 act: inactive; MsrA inh: inactive

Results for Cc1c(C(=O)NN)sc(=S)n1C ?
MsrA act: inactive; KLK7 zymogen act: inactive; SMARCA2 act: inactive; MsrA inh: inactive

What do the screens show for `COC(=O)[C@]12C[C@H](CC(=O)N3CCCC3)C(=O)N(CCC3=CCCCC3)C1=C[C@H](C(C)(C)C)O[C@@H]2C`?
KLK7 zymogen act: inactive; SMARCA2 act: inactive; MsrA inh: inactive

How did CN(C)c1ccc(C(=O)OCC(=O)N2CCCC2)cc1 do in these assays?
MsrA act: inactive; KLK7 zymogen act: inactive; SMARCA2 act: inactive; MsrA inh: 5.7; MsrA inh confirm: inactive

Results for COc1cc(C2C(C(=O)c3ccco3)=C(O)C(=O)N2CCc2ccccc2)ccc1O (configuration not stated) ?
MsrA act: inactive; KLK7 zymogen act: inactive; SMARCA2 act: inactive; MsrA inh: inactive

What do the screens show for `N#C/C(=N/Nc1ccc(S(=O)(=O)N2CCOCC2)cc1)C(N)=O`?
MsrA act: inactive; KLK7 zymogen act: inactive; SMARCA2 act: inactive; MsrA inh: 6.6; MsrA inh confirm: inactive

What do the screens show for `Cc1cc(C(=O)Nc2cccnc2)no1`?
MsrA act: inactive

How did Cc1c(Cl)cccc1N1C(=O)CC(NNC(=O)c2ccc3c(c2)OCO3)C1=O (configuration not stated) do in these assays?
MsrA act: inactive; KLK7 zymogen act: inactive; SMARCA2 act: inactive; MsrA inh: inactive
